Data: PubChem BioAssay AID1159580 (chemical genetic matrix, 2015)
Where “and” joins values, the source holds several entries; their conditions need not be identical. Equal entries are not always repeated. The whole screen tested about 5,500 compounds, of which about 2,000 (36%) were called active. Inconclusive results (about 18%) are left out. No stated cut-off is given here; in the data, active means normalized growth mostly below about 0.91 (no sharp cut-off); inconclusive means no clear call, values can overlap the other calls; inactive means mostly above about 0.92. The list shows a part of the results.

Assay: chemical genetic growth profiling, strain panel (AID 1159580);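 further: tested at 20 µM; growth read once vehicle control cultures reached saturation at 30 °C; 1 = growth at the plate median or of vehicle wells; lower values mean less growth of the strain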
Settings: S. cerevisiae deletion strains, growth OD

Measured: normalized growth

CC(N)C(=O)OC(C)(C)Cc1ccc(Cl)cc1 (stereo unspecified)
inactive: locus YAL013W, strain DEP1, active compounds read low 0.986 and 1.01 | locus YAL021C, strain ccr4, active compounds read low 1.03 | locus YAL026C, strain drs2, active compounds read low 1.03 | locus YAL030W, strain snc1, active compounds read low 1.01 | locus YAL040C, strain CLN3, active compounds read low 1 | locus YBL061C, strain skt5, active compounds read low 1.02 | locus YBR009C, strain hhf1, active compounds read low 1.06 | locus YBR021W, strain FUR4, active compounds read low 0.943 | locus YBR023C, strain chs3, active compounds read low 1.02 | locus YBR171W, strain sec66, active compounds read low 1.02 | locus YBR229C, strain ROT2, active compounds read low 0.957 | locus YBR231C, strain swc5, active compounds read low 1.01 | locus YBR279W, strain paf1, active compounds read low 1.01 | locus YCL011C, strain gbp2, active compounds read low 1.01 | locus YCL016C, strain dcc1, active compounds read low 1.01 | locus YCL029C, strain bik1, active compounds read low 0.987 | locus YCL061C, strain MRC1 (second series), active compounds read low 0.995 | locus YCL061C, strain MRC1, active compounds read low 1.02 | locus YCL069W, strain vba3, active compounds read low 1.01 | locus YCR088W, strain abp1, active compounds read low 1.01 | locus YDL005C, strain med2, active compounds read low 1.03 | locus YDL035C, strain GPR1, active compounds read low 0.98 | locus YDL040C, strain nat1, active compounds read low 1 | locus YDL074C, strain BRE1, active compounds read low 0.988 | locus YDL101C, strain DUN1, active compounds read low 0.983 | locus YDL134C, strain PPH21, active compounds read low 0.984 | locus YDL185W, strain tfp1, active compounds read low 0.996 | locus YDL192W, strain arf1, active compounds read low 0.983 | locus YDR001C, strain nth1, active compounds read low 1.02 | locus YDR069C, strain doa4, active compounds read low 1.03 | locus YDR101C, strain arx1, active compounds read low 0.983 | locus YDR137W, strain rgp1, active compounds read low 1.05 | locus YDR150W, strain NUM1, active compounds read low 0.96 | locus YDR159W, strain sac3, active compounds read low 1.01 | locus YDR162C, strain NBP2, active compounds read low 0.985 | locus YDR195W, strain ref2 0.97 | locus YDR297W, strain sur2, active compounds read low 1.01 | locus YDR318W, strain mcm21, active compounds read low 0.996 | locus YDR334W, strain swr1, active compounds read low 1.02 | locus YDR335W, strain msn5, active compounds read low 1.02 | locus YDR363W, strain ESC2, active compounds read low 0.999 | locus YDR388W, active compounds read low 0.989 | locus YDR392W, strain spt3, active compounds read low 1.03 | locus YDR502C, strain sam2, active compounds read low 0.991 | locus YEL003W, strain gim4, active compounds read low 1.01 | locus YEL037C, strain rad23, active compounds read low 1.01 | locus YEL061C, strain CIN8 (second series), active compounds read low 1.02 | locus YEL061C, strain CIN8, active compounds read low 0.977 | locus YER002W, strain NOP16, active compounds read low 1.02 | locus YER015W, strain faa2, active compounds read low 1.01 | locus YER016W, strain bim1, active compounds read low 1.01 | locus YER110C, active compounds read low 0.972 | locus YER111C, strain swi4, active compounds read low 1.03 | locus YER155C, strain BEM2 (second series), active compounds read low 0.996 | locus YER155C, strain BEM2, active compounds read low 1 | locus YER167W, strain BCK2, active compounds read low 1.01 | locus YFR010W, strain ubp6, active compounds read low 1.03 | locus YGL078C, strain dbp3, active compounds read low 0.983 | locus YGL086W, strain mad1, active compounds read low 0.975 | locus YGL167C, strain pmr1, active compounds read low 1.01 | locus YGL173C, strain kem1, active compounds read low 1.04 | locus YGL227W, strain vid30, active compounds read low 1.01 | locus YGL240W, strain doc1, active compounds read low 1.02 | locus YGL248W, strain PDE1, active compounds read low 0.984 | locus YGL253W, strain hxk2, active compounds read low 1.01 | locus YGR078C, strain PAC10, active compounds read low 0.982 | locus YGR135W, strain pre9, active compounds read low 0.994 | locus YGR229C, strain SMI1, active compounds read low 0.996 | locus YGR252W, strain gcn5, active compounds read low 0.882 | locus YHR013C, strain ard1, active compounds read low 1.04 | locus YHR027C, strain rpn1, active compounds read low 1.01 | locus YHR030C, strain SLT2, active compounds read low 0.982 and 1.03 | locus YHR079C, strain IRE1 (second series), active compounds read low 0.994 | locus YHR079C, strain IRE1, active compounds read low 1.03 | locus YHR094C, strain hxt1, active compounds read low 0.995 | locus YHR129C, strain ARP1, active compounds read low 0.997 | locus YHR142W, strain chs7, active compounds read low 1.04 | locus YHR200W, strain rpn10, active compounds read low 0.987 | locus YIL066C, strain RNR3, active compounds read low 0.965 | locus YIL073C, strain SPO22, active compounds read low 1.02 | locus YIL125W, strain kgd1, active compounds read low 0.984 | locus YIR030C, strain dcg1, active compounds read low 0.977 | locus YJL092W, strain hpr5, active compounds read low 1.02 | locus YJL095W, strain BCK1 (second series), active compounds read low 1 | locus YJL095W, strain BCK1, active compounds read low 1.02 and 1.01 | locus YJL115W, strain asf1, active compounds read low 1.02 | locus YJL129C, strain trk1, active compounds read low 1.03 | locus YJL134W, strain LCB3, active compounds read low 0.983 | locus YJL154C, strain vps35, active compounds read low 1.01 | locus YJL164C, strain tpk1, active compounds read low 1.03 | locus YJL166W, strain qcr8, active compounds read low 1.04 | locus YJL168C, strain set2, active compounds read low 0.989 | locus YJL187C, strain SWE1 (second series), active compounds read low 0.978 | locus YJL187C, strain SWE1, active compounds read low 1.01 | locus YJR043C, strain POL32, active compounds read low 1.02 | locus YJR066W, strain TOR1, active compounds read low 0.971
